From PubChem BioAssay AID1159580 (chemical genetic matrix, 2015)
Among all 5,500 compounds or so, about 2,000 (36%) were called active. Inconclusive results (about 18%) are left out. Rule as the data show it: active = normalized growth mostly below about 0.91 (no sharp cut-off); inconclusive = no clear call, values can overlap the other calls; inactive = mostly above about 0.92. This is one part of the list.

Experiment: chemical genetic growth profiling, strain panel (AID 1159580);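 also: tested at 20 µM; growth read once vehicle control cultures reached saturation at 30 °C; 1 = growth at the plate median or of vehicle wells; lower values mean less growth of the strain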
Details: S. cerevisiae deletion strains, growth OD

Measured: normalized growth

O=C(Nc1ccc(C(=O)O)c(O)c1)c1ccccc1
inactive: locus YAL021C, strain ccr4, hits give low values 0.968 | locus YAL026C, strain drs2, hits give low values 0.982 | locus YAL030W, strain snc1, hits give low values 0.952 | locus YBL061C, strain skt5, hits give low values 0.977 | locus YBR009C, strain hhf1, hits give low values 0.97 | locus YBR023C, strain chs3, hits give low values 0.991 | locus YBR171W, strain sec66, hits give low values 0.968 | locus YBR231C, strain swc5, hits give low values 0.972 | locus YBR279W, strain paf1, hits give low values 0.989 | locus YCL011C, strain gbp2, hits give low values 0.979 | locus YCL016C, strain dcc1, hits give low values 0.979 | locus YCL061C, strain MRC1, hits give low values 0.989 | locus YCL069W, strain vba3, hits give low values 0.987 | locus YCR088W, strain abp1, hits give low values 0.987 | locus YDL005C, strain med2, hits give low values 0.978 | locus YDL040C, strain nat1, hits give low values 0.976 | locus YDR001C, strain nth1, hits give low values 0.964 | locus YDR069C, strain doa4, hits give low values 0.974 | locus YDR137W, strain rgp1, hits give low values 0.916 | locus YDR159W, strain sac3, hits give low values 0.985 | locus YDR195W, strain ref2 0.952 | locus YDR297W, strain sur2, hits give low values 0.976 | locus YDR334W, strain swr1, hits give low values 0.942 | locus YDR335W, strain msn5, hits give low values 0.972 | locus YDR392W, strain spt3, hits give low values 0.986 | locus YEL003W, strain gim4, hits give low values 0.974 | locus YEL037C, strain rad23, hits give low values 0.992 | locus YEL061C, strain CIN8 (second series), hits give low values 0.976 | locus YER015W, strain faa2, hits give low values 0.968 | locus YER016W, strain bim1, hits give low values 0.979 | locus YER111C, strain swi4, hits give low values 0.992 | locus YER155C, strain BEM2 (second series), hits give low values 0.967 | locus YFR010W, strain ubp6, hits give low values 0.963 | locus YGL167C, strain pmr1, hits give low values 0.989 | locus YGL173C, strain kem1, hits give low values 0.967 | locus YGL227W, strain vid30, hits give low values 0.974 | locus YGL240W, strain doc1, hits give low values 0.977 | locus YGL253W, strain hxk2, hits give low values 0.986 | locus YHR013C, strain ard1, hits give low values 0.962 | locus YHR027C, strain rpn1, hits give low values 0.964 | locus YHR030C, strain SLT2, hits give low values 0.937 | locus YHR079C, strain IRE1, hits give low values 0.939 | locus YHR142W, strain chs7, hits give low values 0.968 | locus YJL092W, strain hpr5, hits give low values 0.999 | locus YJL095W, strain BCK1 (second series), hits give low values 0.981 | locus YJL095W, strain BCK1, hits give low values 0.976 | locus YJL115W, strain asf1, hits give low values 0.974 | locus YJL129C, strain trk1, hits give low values 0.999 | locus YJL154C, strain vps35, hits give low values 0.965 | locus YJL164C, strain tpk1, hits give low values 0.983 | locus YJL166W, strain qcr8, hits give low values 0.973 | locus YJL187C, strain SWE1, hits give low values 0.984 | locus YJR066W, strain TOR1, hits give low values 0.908 | locus YKL160W, strain elf1, hits give low values 0.981 | locus YKR026C, strain gcn3, hits give low values 0.99 | locus YKR091W, strain srl3, hits give low values 0.984 | locus YLL001W, strain dnm1, hits give low values 0.983 | locus YLL026W, hits give low values 0.958 | locus YLL041C, strain sdh2, hits give low values 0.979 | locus YLR027C, strain aat2, hits give low values 0.968 | locus YLR113W, strain HOG1, hits give low values 0.974 | locus YLR221C, strain rsa3, hits give low values 0.984 | locus YLR258W, strain gsy2, hits give low values 0.987 | locus YLR262C, strain YPT6 (second series), hits give low values 0.938 | locus YLR320W, strain mms22, hits give low values 0.973 | locus YLR342W, strain FKS1, hits give low values 0.978 | locus YLR357W, strain rsc2, hits give low values 1 | locus YLR370C, strain arc18, hits give low values 0.975 | locus YLR384C, strain iki3, hits give low values 0.962 | locus YML120C, strain ndi1, hits give low values 0.986 | locus YMR058W, strain fet3, hits give low values 0.984 | locus YMR125W, strain sto1, hits give low values 0.984 | locus YMR129W, hits give low values 0.989 | locus YMR205C, strain PFK2, hits give low values 0.969 | locus YMR231W, strain pep5, hits give low values 0.984 | locus YNL071W, strain lat1, hits give low values 0.978 | locus YNL183C, strain NPR1, hits give low values 0.92 | locus YNL209W, strain ssb2, hits give low values 0.957 | locus YNL248C, strain rpa49, hits give low values 0.986 | locus YNL322C, strain KRE1 (second series), hits give low values 0.97 | locus YNR049C, strain mso1, hits give low values 0.967 | locus YOR001W, strain rrp6, hits give low values 0.982 | locus YOR070C, strain gyp1, hits give low values 0.976 | locus YOR080W, strain dia2, hits give low values 0.975 | locus YOR083W, strain WHI5, hits give low values 0.984 | locus YOR106W, strain vam3, hits give low values 0.989 | locus YOR231W, strain MKK1, hits give low values 0.941 | locus YOR265W, strain rbl2, hits give low values 0.988 | locus YOR270C, strain vph1, hits give low values 0.972 | locus YOR290C, strain snf2, hits give low values 0.99 | locus YPL051W, strain arl3, hits give low values 0.981 | locus YPL078C, strain atp4, hits give low values 0.97 | locus YPL106C, strain sse1, hits give low values 0.918 | locus YPL240C, strain hsp82, hits give low values 0.982 | locus YPL256C, strain CLN2, hits give low values 0.963
